{
  "source": "PubChem BioAssay AID504843",
  "about": "(Broad Institute, 2011)",
  "note": "Hit rate of the full screen: of about 1,200 compounds, about 360 (30%) were called active. Only a sample is shown. Entries with a potency or affinity are not part of this list. A number with no mark means an inactive call. The rule behind the calls is not given here.",
  "data": [
    {"experiment": "bacterial growth inhibition, dose response, counter-screen, BacTiter-Glo luminescence, cherry-picked samples (AID 504843);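 note: growth measured after 8 h incubation at 30 °C; 0% = median of sample compound wells and -100% = antibiotic control wells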", "settings": "BacTiter-Glo ATP luminescence; series mostly up to 15 µM; activity change, negative = inhibition: at the top concentration", "units": {"activity change, negative = inhibition": "%"}, "values": [
      {"compound": "C(=N\\n1cncn1)/c1ccc(N2CCOCC2)cc1", "activity change, negative = inhibition": -9.77},
      {"compound": "Cc1cnc(C(=O)OCC(=O)c2ccc(-c3ccccc3)cc2)cn1", "activity change, negative = inhibition": -0.804},
      {"compound": "CN(C(=O)COC(=O)c1cccc(S(=O)(=O)N2CCOCC2)c1)C1CCS(=O)(=O)C1", "note": "(stereo not given)", "activity change, negative = inhibition": -2.99},
      {"compound": "O=C(OCC(=O)N1CCCC1=O)c1cccc(S(=O)(=O)N2CCOCC2)c1", "activity change, negative = inhibition": 1.48},
      {"compound": "Cc1ccc(C(=O)N/C(=C\\c2cn(S(=O)(=O)N(C)C)c3ccccc23)C(=O)NCCCN2CCOCC2)cc1", "activity change, negative = inhibition": 1.64},
      {"compound": "COc1ccc(C)cc1S(=O)(=O)N(CC(=O)NC1CCCC1)c1ccc(F)cc1", "activity change, negative = inhibition": 10.7},
      {"compound": "COc1ccc(S(=O)(=O)N2CCN(CC(=O)Nc3c(C)n[nH]c3C)CC2)cc1OC", "activity change, negative = inhibition": 22.9},
      {"compound": "COc1cc(CNCc2ccccn2)ccc1OCc1c(Cl)cccc1Cl", "activity change, negative = inhibition": 1.71},
      {"compound": "Cc1nn(-c2ccccc2)c(Cl)c1/C=N/NC(=O)c1ccccc1NS(=O)(=O)c1cccs1", "activity change, negative = inhibition": 11.3},
      {"compound": "CCOC(=O)c1c(NC(=O)C2C3C=CC(C3)C2C(=O)O)sc2c1CCC(C)C2", "note": "(stereo not given)", "activity change, negative = inhibition": -13},
      {"compound": "COc1ccc(S(=O)(=O)N2CCC(C(=O)N3CCN(C)CC3)CC2)cc1Cl", "activity change, negative = inhibition": -12.6},
      {"compound": "COc1ccc(OC)c(S(=O)(=O)N2CCC(C(=O)NC3CC3)CC2)c1", "activity change, negative = inhibition": 9.45},
      {"compound": "COc1cccc(C(=O)N(CN2CCCC2=O)c2cccc(Cl)c2)c1OC", "activity change, negative = inhibition": -0.914},
      {"compound": "NS(=O)(=O)c1cc(C(=O)O)c(NCc2ccco2)cc1Cl", "activity change, negative = inhibition": 9.75},
      {"compound": "COc1ccc(S(=O)(=O)NCCSCc2ccco2)cc1Cl", "activity change, negative = inhibition": -3.17},
      {"compound": "CS(=O)(=O)c1ccc([C@@H](O)[C@@H](CF)NC(=O)C(Cl)Cl)cc1", "activity change, negative = inhibition": -13.5},
      {"compound": "CCC[C@@H]1C[C@@H](C(=O)N[C@H]([C@@H](C)O)[C@H]2O[C@H](SC)[C@H](O)[C@@H](O)C2O)N(C)C1", "note": "(stereo not given in full)", "activity change, negative = inhibition": -11.7},
      {"compound": "O=C(O)CCc1ccc(-c2cccs2)o1", "activity change, negative = inhibition": 5.51},
      {"compound": "c1ccc(CC2=NCCN2)cc1", "activity change, negative = inhibition": -0.359},
      {"compound": "Cc1ccc2[nH]c(=O)c(CNS(=O)(=O)c3ccccc3)c(-c3ccccc3)c2c1", "activity change, negative = inhibition": 17.9},
      {"compound": "Cc1ccccc1Nc1nnc(C)c(=O)[nH]1", "activity change, negative = inhibition": 10.6},
      {"compound": "Cc1cccc(-c2onc3ccc(C4(C)OCCO4)cc23)c1", "activity change, negative = inhibition": 11.3},
      {"compound": "COc1ccc(/C=N/NC(=O)COc2cc(C)cc(C)c2)cc1COC(C)=O", "activity change, negative = inhibition": 1.36},
      {"compound": "CCn1c(SCC(=O)NC2CCCCC2)nnc1-c1cccnc1", "activity change, negative = inhibition": 9.43},
      {"compound": "Cc1ccc(NC(=O)CSc2nccn2C)cc1F", "activity change, negative = inhibition": -13.7},
      {"compound": "Cc1ccc(N2CC(C(=O)Nc3cc(C(F)(F)F)ccc3N3CCCC3)CC2=O)cc1", "note": "(stereo not given)", "activity change, negative = inhibition": -1.85},
      {"compound": "CCOCCCNC(=O)C(c1ccc(C)cc1)N(Cc1cccs1)C(=O)c1ccccc1O", "note": "(stereo not given)", "activity change, negative = inhibition": -28.2},
      {"compound": "COc1ccc(OC)c(C(=O)CSc2nnc(-c3cccs3)o2)c1", "activity change, negative = inhibition": 12.4},
      {"compound": "O=C(Nc1ccc(C(=O)O)cc1)/C(=C\\C=C\\c1ccccc1)NC(=O)c1ccccc1Br", "activity change, negative = inhibition": -18.5},
      {"compound": "Cc1noc(NS(=O)(=O)c2ccc(NC(=O)c3ccoc3C)cc2)c1C", "activity change, negative = inhibition": 19.2},
      {"compound": "O=C(O)c1ccn(COc2ccc(Br)cc2)n1", "activity change, negative = inhibition": 5.36},
      {"compound": "Cc1ccc(NC(=O)c2cc(N3C(=O)C4CC=CCC4C3=O)ccc2N2CCOCC2)cc1Cl", "note": "(stereo not given)", "activity change, negative = inhibition": 0.728},
      {"compound": "CCOc1ccc(N(CC(=O)NCc2ccc(OC)cc2)S(=O)(=O)c2c(C)[nH]c(=O)[nH]c2=O)cc1", "activity change, negative = inhibition": 14.2},
      {"compound": "CN1CCc2c(sc3nc(SCC(=O)N4CCOCC4)nc(N)c23)C1", "activity change, negative = inhibition": 12.1},
      {"compound": "Cc1cc(C)c(C#N)c(Oc2ccccc2Br)n1", "activity change, negative = inhibition": -1.47},
      {"compound": "Cc1nnc(Nc2ccc(Cl)c(C(F)(F)F)c2)[nH]c1=O", "activity change, negative = inhibition": 2.24},
      {"compound": "CC(/C=N/NC(=O)c1n[nH]c2c1CCC2)=C\\c1ccccc1", "activity change, negative = inhibition": -2.7},
      {"compound": "CCCN=C1N(CC)C[C@@H]2[C@@H]3C(=O)N(C)C(=O)[C@@H]3[C@](Cc3ccccc3)(C(=O)OC)N12", "activity change, negative = inhibition": 18.6},
      {"compound": "O=C(CCCc1nc2ccccc2s1)NC1CCOC1=O", "note": "(stereo not given)", "activity change, negative = inhibition": 8.2},
      {"compound": "Cc1cccc(CS(=O)(=O)c2ncc(Cl)c(C(=O)Nc3nnc(C(C)C)s3)n2)c1", "activity change, negative = inhibition": -5.68},
      {"compound": "Cc1cccc(NC(=O)CN(c2ccc(F)cc2)S(C)(=O)=O)c1", "activity change, negative = inhibition": 14.4},
      {"compound": "O=C(C[C@H]1C[C@H](C(=O)N2CCOCC2)[C@@]2(CCC3CCCC3)c3[nH]c4cc(-c5ccco5)ccc4c3CCN2C1=O)NCCCn1ccnc1", "activity change, negative = inhibition": -7.23},
      {"compound": "CC(=O)Nc1ccc(/C=N/N2CCCCC2)cc1", "activity change, negative = inhibition": -9.51},
      {"compound": "Cc1ccc(/C=C2/C(=N)N3N=C(CC(=O)N4CCCC4)SC3=NC2=O)o1", "activity change, negative = inhibition": 1.5},
      {"compound": "C=CCN1C(=O)c2ccc(C(=O)N3CCC(C(N)=O)CC3)cc2C1=O", "activity change, negative = inhibition": -16.8},
      {"compound": "CC(NC(=O)c1ccc([N+](=O)[O-])o1)C12CC3CC(CC(C3)C1)C2", "note": "(stereo not given)", "activity change, negative = inhibition": 22.9},
      {"compound": "CC(C)N1CCc2c(sc(NC(=O)c3ccc(S(=O)(=O)N4CCc5ccccc54)cc3)c2C(N)=O)C1", "activity change, negative = inhibition": -10.4},
      {"compound": "Cc1ccc2nc(C(=O)O)c(C(=O)O)nc2c1", "activity change, negative = inhibition": -2.68},
      {"compound": "NC(=O)Cn1c(-c2nonc2N)nc2ccccc21", "activity change, negative = inhibition": 14.1},
      {"compound": "CC(C)c1nn2c(=O)cc(CSc3ccccc3NC(=O)c3ccccc3F)nc2s1", "activity change, negative = inhibition": -10.6}
    ]}
  ]
}
